Experimental findings from PubChem BioAssay AID1942 (Johns Hopkins Ion Channel Center, 2009) are described below.

SMILES strings stand for the structures. In all, about 2,400 compounds went through this assay and about 580 (24%) were called active. These entries were drawn from the full list. A number with no mark means an inactive call.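 How the source made its calls: active means activity change at or above the mean plus 3 SD of buffer wells without dofetilide, per plate; inactive means the rest.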

Sequence of Potassium voltage-gated channel subfamily KQT member 2 (Rattus norvegicus) (O88943 whole entry, looked up): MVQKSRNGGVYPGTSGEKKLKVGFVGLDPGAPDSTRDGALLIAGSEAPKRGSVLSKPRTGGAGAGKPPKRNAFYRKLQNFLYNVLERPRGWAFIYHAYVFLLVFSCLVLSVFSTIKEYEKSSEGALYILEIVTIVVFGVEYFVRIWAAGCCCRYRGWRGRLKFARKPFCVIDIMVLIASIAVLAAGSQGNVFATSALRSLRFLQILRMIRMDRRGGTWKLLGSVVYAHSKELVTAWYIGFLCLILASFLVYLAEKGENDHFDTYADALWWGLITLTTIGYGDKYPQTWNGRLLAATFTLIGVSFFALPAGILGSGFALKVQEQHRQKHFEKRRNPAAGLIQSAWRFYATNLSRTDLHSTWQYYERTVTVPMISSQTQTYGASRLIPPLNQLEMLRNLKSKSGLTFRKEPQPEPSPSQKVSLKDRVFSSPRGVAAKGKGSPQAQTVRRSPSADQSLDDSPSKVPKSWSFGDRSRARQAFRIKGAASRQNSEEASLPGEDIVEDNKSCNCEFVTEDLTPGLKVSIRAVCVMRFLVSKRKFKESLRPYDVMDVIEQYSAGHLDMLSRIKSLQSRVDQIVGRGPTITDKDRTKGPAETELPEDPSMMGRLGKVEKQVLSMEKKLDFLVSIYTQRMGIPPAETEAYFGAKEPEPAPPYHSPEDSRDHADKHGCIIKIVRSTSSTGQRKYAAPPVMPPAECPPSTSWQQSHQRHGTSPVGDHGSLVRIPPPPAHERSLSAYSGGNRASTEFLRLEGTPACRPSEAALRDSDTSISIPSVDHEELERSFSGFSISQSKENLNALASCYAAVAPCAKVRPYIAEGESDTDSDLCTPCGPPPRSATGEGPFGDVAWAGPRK

The assay addresses Potassium voltage-gated channel subfamily KQT member 2 (Rattus norvegicus) (UniProt O88943). The experiment in a line: rat KCNQ2 channel activation by compounds alone, confirmation, counter-screen for hERG block protector project, cell-based, CHO, FluxOR thallium flux (AID 1942).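 Further: normalized value minus buffer-control mean plus three SD of buffer wells.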 The conditions noted are these: CHO-KCNQ2 cells, FluxOR thallium flux fluorescence; at 10 µM; hits give high values.
As for `Cc1ccc(CNC(=O)C2=CCN(S(=O)(=O)c3ccc(C)cc3)CC2)cc1`, the activity change, less the hit threshold is -15.1%.

In the case of `COc1cccc(C=NCC(C)N=Cc2cccc(OC)c2O)c1O` (stereo unspecified), the activity change, less the hit threshold was -2.9%.

Regarding `COc1ccc(NC(=O)C(=O)NNC(=O)c2cccs2)c(OC)c1`, the activity change, less the hit threshold was 30.8% (active).

For the compound `COCc1cc(C)nc(OCC(=O)N/N=C/c2ccc(-c3cc([N+](=O)[O-])ccc3Cl)o2)c1C#N`, the activity change, less the hit threshold is -8.1%.

On to `CC(C)(C)NC(=O)CN(C(=O)CS(=O)CC(=O)Nc1ccc(F)cc1)c1cccc(F)c1` (stereo unspecified), for which the activity change, less the hit threshold was -11.2%.

Regarding `C/C(=N\NC(=S)Nc1cccc(C)c1)c1ccco1`, the activity change, less the hit threshold is -13.9%.

For the compound `CCN(CC)c1ccc(NC(=S)NC(=O)c2ccco2)cc1`, the activity change, less the hit threshold was 35.9% (active).

For the compound `O=C(/C=C/c1ccccc1)c1cc(Br)ccc(=O)c1O`, the activity change, less the hit threshold is 15% (active).

Regarding `CC(C)(C)c1cc(CCC(=O)NCc2ccncc2)cc(C(C)(C)C)c1O`, the activity change, less the hit threshold is -15.7%.

For `O=C(NC(=S)Nc1cc(C(F)(F)F)ccc1N1CCOCC1)c1ccco1`, the activity change, less the hit threshold was -11.4%.

Consider `COc1ccc(N2CCN(S(=O)(=O)c3ccc(Br)s3)CC2)cc1`, for which the activity change, less the hit threshold was -14.9%.

Regarding `Cc1cc(C)cc(OCc2nnc(SCC(=O)Nc3ccccc3)o2)c1`, the activity change, less the hit threshold was -16.8%.

On to `O=C(CN1C(=O)c2ccccc2S1(=O)=O)NCCSCc1ccccc1Cl`, for which the activity change, less the hit threshold is -15.3%.

For `C=CCn1c(=S)[nH]c2sc3c(c2c1=O)CCC3`, the activity change, less the hit threshold was 34.8% (active).

In the case of `N=C1S/C(=C\c2ccco2)C(=O)N1c1nccs1`, the activity change, less the hit threshold was -12%.

As for `CC(C)(C)c1csc(NC(=O)C2=COCCO2)n1`, the activity change, less the hit threshold is -13%.

For `O=C(NC(=S)Nc1nc2ccc(F)cc2s1)c1ccco1`, the activity change, less the hit threshold was 59.7% (active).

`CCC1SC2=NC(C)=C(C(=O)OC)C(c3ccc(C(=O)OC)cc3)N2C1=O` (stereo unspecified): the activity change, less the hit threshold is -10.7%.

With `Cc1ccccc1C(=O)c1cn[nH]c1-c1ccccc1O`, the activity change, less the hit threshold was -32.5%.

As for `CC1CCC(N2CCN(C(=O)c3ccccc3F)CC2)CC1` (stereo unspecified), the activity change, less the hit threshold is -9.6%.

On to `O=C(O)c1cc(-c2cccc([N+](=O)[O-])c2)n[nH]1`, for which the activity change, less the hit threshold was -19.6%.

`CC(NC(=O)CCNC(=O)c1ccco1)c1ccc(F)cc1` (stereo unspecified): the activity change, less the hit threshold is -12.9%.

Turning to `COC(=O)C1=C(C)N(CC2CCCO2)C(=O)/C1=C\c1ccc(O)cc1` (stereo unspecified), the activity change, less the hit threshold was -0.1%.

As to `O=C(c1n[nH]c2c1CCCC2)n1ccnc1`, the activity change, less the hit threshold is -12.7%.

For the compound `Cc1noc(C)c1-c1nnc(-c2ccc(C(F)(F)F)cc2)o1`, the activity change, less the hit threshold is -9.9%.

In the case of `COc1ccc(C(=O)N2CCN(Cc3ccc4c(c3)OCO4)CC2)cc1[N+](=O)[O-]`, the activity change, less the hit threshold was -19.3%.

For `O=C(COC(=O)c1cc(NS(=O)(=O)c2cccs2)ccc1O)Nc1cc(Cl)ccc1Cl`, the activity change, less the hit threshold is -5.6%.

Consider `C=CCn1c(=S)[nH]c2sc3c(c2c1=O)CCCC3`, for which the activity change, less the hit threshold was 46.1% (active).

In the case of `Cn1c(=O)c(Sc2ccccc2)c(O)c2ccccc21`, the activity change, less the hit threshold was -8.1%.

Turning to `Cn1c(/N=C/c2c(O)ccc3ccccc23)nc2ccccc21`, the activity change, less the hit threshold is -14.8%.

Take `COc1ccccc1C(=O)NNC(=O)C(=O)NC1CCCCC1`: the activity change, less the hit threshold is 49.7% (active).

Take `CCN1C(=O)/C(=C/c2ccc(C)s2)NC1=S`: the activity change, less the hit threshold was 36.1% (active).

As to `Cc1ccc(S(=O)(=O)N2CCOCC2)cc1NC(=O)CSc1nc2ccccc2c(=O)n1Cc1ccccc1`, the activity change, less the hit threshold is -8.2%.

As to `Cc1csc(NC(=S)NC(=O)c2ccccc2)n1`, the activity change, less the hit threshold was 7.2% (active).

Take `Cc1csc2c(N3CCCCC3)ncnc12`: the activity change, less the hit threshold was 3.5% (active).

For the compound `CCCC(=O)NC(=S)Nc1nc(-c2ccc(OC)cc2)cs1`, the activity change, less the hit threshold is -16.3%.

With `Cc1nn(-c2ccccc2)c(Cl)c1/C=C1\SC(=S)NC1=O`, the activity change, less the hit threshold was 60.1% (active).

With `Cc1cccc(C)c1NC(=O)Cn1cnc2c(=O)n(C)c(=O)n(C)c21`, the activity change, less the hit threshold was -15.2%.

Take `C=CCSc1nc2sc3c(c2c(=O)n1CC)CCc1ccccc1-3`: the activity change, less the hit threshold was 11.4% (active).

With `COC(=O)Sc1nnc(-c2ccc(Br)cc2)o1`, the activity change, less the hit threshold is -1.8%.

As for `Cc1cc(C)c2nc(NC(=O)C3CCCO3)sc2c1` (stereo unspecified), the activity change, less the hit threshold was -17%.

As to `Cc1cc(NC(=O)CSc2ccc3nnc(-c4cccs4)n3n2)no1`, the activity change, less the hit threshold was -20.2%.

For the compound `O=C(CCNS(=O)(=O)c1ccc(Cl)cc1)OCC(=O)N1CCN(C(=O)c2ccco2)CC1`, the activity change, less the hit threshold was -17.9%.

`CCc1ccc(/C=N/NC(=O)c2nnn(-c3nonc3N)c2C(C)C)cc1`: the activity change, less the hit threshold was -25.3%.

Take `CCC(=O)Nc1ccc(N2CCOCC2)c(S(=O)(=O)Nc2ccc(OC)cc2)c1`: the activity change, less the hit threshold was -22.6%.

`O=C(COC(=O)c1ccc(Br)o1)NC1CCCCC1`: the activity change, less the hit threshold was -6%.

Consider `Cc1ccc(C(=O)COC(=O)C2CCC2)cc1`, for which the activity change, less the hit threshold is 2.2% (active).

With `CCCCCCCC/C=C\CCCCCCCC(=O)O`, the activity change, less the hit threshold was -1%.

In the case of `Cc1cccc2nc(-c3cccnc3)c(NCCC(C)C)n12`, the activity change, less the hit threshold is -51.2%.

Turning to `O=C(C1CC(=O)N(c2ccc3c(c2)OCCO3)C1)N1CCCC(C(F)(F)F)C1` (stereo unspecified), the activity change, less the hit threshold is -22.3%.

For the compound `COC(=O)C1=NN(C(=O)c2ccc(Cl)cc2)C(O)(c2ccccc2)C1` (stereo unspecified), the activity change, less the hit threshold was 76.9% (active).

Turning to `Cc1ccc(-n2nc(C)c3c2OC(N)=C(C#N)C3c2ccoc2)cc1` (stereo unspecified), the activity change, less the hit threshold is -13.7%.

As for `COc1ccc(C)cc1NC(=O)C(=O)NNC(=O)c1ccco1`, the activity change, less the hit threshold is 73.2% (active).

In the case of `Cc1[nH]n2c(=O)cc(C(C)C)nc2c1-c1ccccc1`, the activity change, less the hit threshold is -3.3%.

With `O=c1c2ccccc2[nH]c(=S)n1C1CCCCC1`, the activity change, less the hit threshold is -15.1%.

Take `CCCCC(=O)Nc1ccc(NCc2ccc(C)s2)cc1`: the activity change, less the hit threshold is 42.5% (active).

In the case of `COCCOC(=O)C1=C(C)Nc2ncnn2C1c1ccc(F)cc1` (stereo unspecified), the activity change, less the hit threshold was -22%.

With `O=C(NC(=S)NCc1ccccc1)c1cccs1`, the activity change, less the hit threshold is 5.6% (active).

With `COC(=O)Nc1c(-c2ccccc2)nc2ccccn12`, the activity change, less the hit threshold was -17%.

`C/C(=N\NC(=O)c1ccc(NS(=O)(=O)c2cccs2)cc1)c1ccc2c(c1)OCO2`: the activity change, less the hit threshold was -25.3%.

Take `CCOC(=O)c1cnn(-c2nc(SC)nc3sc4c(c23)CCCC4)c1N`: the activity change, less the hit threshold is -23.6%.
